Experimental findings from PubChem BioAssay (EPA / NIEHS) are described below.

Active and inactive are the calls of the source. How the source made its calls: active means hit-call score of the fitted dose curve at least 0.9, where 1 is the maximum; inactive means score below 0.9.

Read-out in the first experiment: Interleukin 17F (IL17F), IL17F (gene 112744)
Description: BSK_BT_xIL17F: BioMAP Diversity Plus: BT Assay for Interleukin 17F (IL17F) Biomarker Activity (AID 2284243). The conditions noted are these: primary human B cells with PBMC. In a few lines:
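Luminex readout of IL-17F secretion, 24 h; cells: human B cells with PBMC; positive-direction analysis, DMSO control.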
Turning to `CN(c1nccc(=O)[nH]1)C1CCN(c2nc3ccccc3n2Cc2ccc(F)cc2)CC1`, the result was inactive.

As for `O=C1OC2(c3ccccc31)c1ccc(O)c(Br)c1Oc1c2ccc(O)c1Br`, the outcome was inactive.

As for `CN(C)C(=S)SC(=S)N(C)C`, the AC50 was 0.559 µM (active).

For the compound `CCC(C)c1cc([N+](=O)[O-])cc([N+](=O)[O-])c1OC(=O)OC(C)C` (stereo not drawn), the half-maximal activity concentration (AC50) was 33.7 µM (active).

With `CCCCOC(=O)CCCCCCCC(=O)OCCCC`, the outcome was inactive.

With `CC1(C)C2=CCCC(C)(C)[C@]23CC[C@H]1C3`, the result was inactive.

For `O=C1OC[C@H](Cc2cccc(O)c2)[C@H]1Cc1cccc(O)c1`, the result was inactive.

For the compound `COc1ccc(OC)c(N=Nc2c(O)ccc3ccccc23)c1`, the AC50 was 5.41 µM (active).

With `Oc1c(Cl)cc(Cl)c(Cl)c1Cc1c(O)c(Cl)cc(Cl)c1Cl`, the AC50 was 9.92 µM (active).

For `C=C(C)C(=O)OCCOCCOCCOCCOC(=O)C(=C)C`, the outcome was inactive.

`IC(I)I`: the outcome was inactive.

Regarding `C1=CC2C3C=CC(C3)C2C1` (stereo not drawn), the result was inactive.

`C[C@@H]1CCN(C(=O)[C@H](CCCN=C(N)N)NS(=O)(=O)c2cccc3c2NC[C@H](C)C3)[C@@H](C(=O)O)C1`: the result was inactive.

On to `Cc1cc(CCC(=O)OCCOCCOCCOC(=O)CCc2cc(C)c(O)c(C(C)(C)C)c2)cc(C(C)(C)C)c1O`, for which the outcome was inactive.

As for `CC(=O)Nc1ccc(C(=O)CCl)cc1`, the AC50 is 3.15 µM (active).

As to `CCCCN(CCCC)C(=O)N(CCCC)CCCC`, the AC50 was 29 µM (active).

As for `C=C(C)C(=O)OCC(CC)(COC(=O)C(=C)C)COC(=O)C(=C)C`, the AC50 was 27.5 µM (active).

Read-out in the next experiment: Actin alpha 1 (ACTA1), ACTA1 (gene 58)
Description: BSK_MyoF_ACTA1: BioMAP Diversity Plus: MyoF Assay for Actin alpha 1 (ACTA1) Biomarker Activity (AID 2284244). The conditions noted are these: primary human lung fibroblasts. In short, it runs like this:
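Measured by ELISA: alpha-smooth muscle actin in human primary lung fibroblasts 24 h after dosing, with DMSO as baseline and upward signal change as the fitted direction.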
With `CN(c1nccc(=O)[nH]1)C1CCN(c2nc3ccccc3n2Cc2ccc(F)cc2)CC1`, the result was inactive.

Regarding `O=C1OC2(c3ccccc31)c1ccc(O)c(Br)c1Oc1c2ccc(O)c1Br`, the result was inactive.

As for `CN(C)C(=S)SC(=S)N(C)C`, the AC50 was 36.6 µM (active).

Turning to `CCC(C)c1cc([N+](=O)[O-])cc([N+](=O)[O-])c1OC(=O)OC(C)C` (stereo not drawn), the AC50 was 8.46 µM (active).

Turning to `CCCCOC(=O)CCCCCCCC(=O)OCCCC`, the outcome was inactive.

As to `CC1(C)C2=CCCC(C)(C)[C@]23CC[C@H]1C3`, the AC50 was 30.9 µM (active).

With `O=C1OC[C@H](Cc2cccc(O)c2)[C@H]1Cc1cccc(O)c1`, the result was inactive.

As for `COc1ccc(OC)c(N=Nc2c(O)ccc3ccccc23)c1`, the AC50 was 10.5 µM (active).

On to `Oc1c(Cl)cc(Cl)c(Cl)c1Cc1c(O)c(Cl)cc(Cl)c1Cl`, for which the AC50 was 0.469 µM (active).

As for `C=C(C)C(=O)OCCOCCOCCOCCOC(=O)C(=C)C`, the outcome was inactive.

`IC(I)I`: the outcome was inactive.

As to `C1=CC2C3C=CC(C3)C2C1` (stereo not drawn), the outcome was inactive.

Turning to `C[C@@H]1CCN(C(=O)[C@H](CCCN=C(N)N)NS(=O)(=O)c2cccc3c2NC[C@H](C)C3)[C@@H](C(=O)O)C1`, the outcome was inactive.

In the case of `Cc1cc(CCC(=O)OCCOCCOCCOC(=O)CCc2cc(C)c(O)c(C(C)(C)C)c2)cc(C(C)(C)C)c1O`, the outcome was inactive.

Regarding `CC(=O)Nc1ccc(C(=O)CCl)cc1`, the AC50 was 20 µM (active).

Take `CCCCN(CCCC)C(=O)N(CCCC)CCCC`: the AC50 was 6.35 µM (active).

Turning to `C=C(C)C(=O)OCC(CC)(COC(=O)C(=C)C)COC(=O)C(=C)C`, the AC50 is 10.5 µM (active).

Read-out in another experiment: Interleukin 2 (IL2), IL2 (gene 3558)
Nature of the experiment: BSK_BT_xIL2: BioMAP Diversity Plus: BT Assay for Interleukin 2 (IL2) Biomarker Activity (AID 2284245). The conditions noted are these: primary human B cells with PBMC. In a few lines: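 Secreted interleukin-2 from human B cell/PBMC co-cultures, measured 24 h post-dosing by Luminex multiplex immunoassay. Upward-direction curve fitting against DMSO baseline.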
Take `CN(c1nccc(=O)[nH]1)C1CCN(c2nc3ccccc3n2Cc2ccc(F)cc2)CC1`: the AC50 was 9.2 µM (active).

Regarding `O=C1OC2(c3ccccc31)c1ccc(O)c(Br)c1Oc1c2ccc(O)c1Br`, the outcome was inactive.

Regarding `CN(C)C(=S)SC(=S)N(C)C`, the AC50 is 0.432 µM (active).

Take `CCC(C)c1cc([N+](=O)[O-])cc([N+](=O)[O-])c1OC(=O)OC(C)C` (stereo not drawn): the AC50 is 20 µM (active).

For the compound `CCCCOC(=O)CCCCCCCC(=O)OCCCC`, the result was inactive.

For `CC1(C)C2=CCCC(C)(C)[C@]23CC[C@H]1C3`, the outcome was inactive.

In the case of `O=C1OC[C@H](Cc2cccc(O)c2)[C@H]1Cc1cccc(O)c1`, the outcome was inactive.

Consider `COc1ccc(OC)c(N=Nc2c(O)ccc3ccccc23)c1`, for which the result was inactive.

Regarding `Oc1c(Cl)cc(Cl)c(Cl)c1Cc1c(O)c(Cl)cc(Cl)c1Cl`, the AC50 is 19.6 µM (active).

In the case of `C=C(C)C(=O)OCCOCCOCCOCCOC(=O)C(=C)C`, the result was inactive.

As for `IC(I)I`, the outcome was inactive.

As to `C1=CC2C3C=CC(C3)C2C1` (stereo not drawn), the result was inactive.

`C[C@@H]1CCN(C(=O)[C@H](CCCN=C(N)N)NS(=O)(=O)c2cccc3c2NC[C@H](C)C3)[C@@H](C(=O)O)C1`: the outcome was inactive.

For `Cc1cc(CCC(=O)OCCOCCOCCOC(=O)CCc2cc(C)c(O)c(C(C)(C)C)c2)cc(C(C)(C)C)c1O`, the result was inactive.

`CC(=O)Nc1ccc(C(=O)CCl)cc1`: the AC50 was 5.57 µM (active).

Regarding `CCCCN(CCCC)C(=O)N(CCCC)CCCC`, the AC50 is 32.5 µM (active).

As for `C=C(C)C(=O)OCC(CC)(COC(=O)C(=C)C)COC(=O)C(=C)C`, the AC50 was 19.7 µM (active).

Read-out in a further experiment: Basic fibroblast growth factor (bFGF), FGF2 (gene 2247)
Nature of the experiment: BSK_MyoF_bFGF: BioMAP Diversity Plus: MyoF Assay for Basic fibroblast growth factor (bFGF) Biomarker Activity (AID 2284246). The conditions noted are these: primary human lung fibroblasts. In short, it runs like this: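 In this multiplexed cell system, lung fibroblasts (human primary) receive test chemical for 24 h before ELISA detection of bFGF; DMSO defines baseline and the analysis direction is positive.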
Consider `CN(c1nccc(=O)[nH]1)C1CCN(c2nc3ccccc3n2Cc2ccc(F)cc2)CC1`, for which the result was inactive.

As to `O=C1OC2(c3ccccc31)c1ccc(O)c(Br)c1Oc1c2ccc(O)c1Br`, the result was inactive.

As for `CN(C)C(=S)SC(=S)N(C)C`, the AC50 was 31.9 µM (active).

Take `CCC(C)c1cc([N+](=O)[O-])cc([N+](=O)[O-])c1OC(=O)OC(C)C` (stereo not drawn): the AC50 is 27.7 µM (active).

With `CCCCOC(=O)CCCCCCCC(=O)OCCCC`, the outcome was inactive.

As to `CC1(C)C2=CCCC(C)(C)[C@]23CC[C@H]1C3`, the result was inactive.

With `O=C1OC[C@H](Cc2cccc(O)c2)[C@H]1Cc1cccc(O)c1`, the result was inactive.

As to `COc1ccc(OC)c(N=Nc2c(O)ccc3ccccc23)c1`, the AC50 was 20 µM (active).

Take `Oc1c(Cl)cc(Cl)c(Cl)c1Cc1c(O)c(Cl)cc(Cl)c1Cl`: the AC50 was 1.32 µM (active).

Turning to `C=C(C)C(=O)OCCOCCOCCOCCOC(=O)C(=C)C`, the result was inactive.

As to `IC(I)I`, the outcome was inactive.

As to `C1=CC2C3C=CC(C3)C2C1` (stereo not drawn), the outcome was inactive.

For `C[C@@H]1CCN(C(=O)[C@H](CCCN=C(N)N)NS(=O)(=O)c2cccc3c2NC[C@H](C)C3)[C@@H](C(=O)O)C1`, the result was inactive.

As for `Cc1cc(CCC(=O)OCCOCCOCCOC(=O)CCc2cc(C)c(O)c(C(C)(C)C)c2)cc(C(C)(C)C)c1O`, the outcome was inactive.

On to `CC(=O)Nc1ccc(C(=O)CCl)cc1`, for which the AC50 is 32.5 µM (active).

Regarding `CCCCN(CCCC)C(=O)N(CCCC)CCCC`, the AC50 is 10.1 µM (active).

Turning to `C=C(C)C(=O)OCC(CC)(COC(=O)C(=C)C)COC(=O)C(=C)C`, the AC50 is 29.4 µM (active).
